NS1 inh: qHTS Assay for Inhibitors of Influenza NS1 Protein Function. Potency, µM (series often up to 46.1 µM), for inactives: at the top dose activity, positive = more growth. actives 0.4% (n = 270,000); calls by dose curve; note: actives are rising curves; nearly all actives have a fitted effect of over 50% in size
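In this qHTS, NS1 from influenza A is expressed in budding yeast, where it slows growth. Cells are switched from glucose to 2% galactose medium (pH 6.0, -URA), treated with compound, and growth recovery is read at OD600.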
Cruzain noTriton: qHTS Assay for Promiscuous and Specific Inhibitors of Cruzain (without detergent); Cruzipain (Trypanosoma cruzi), P25779; purified cruzain, Z-FR-AMC fluorescence, no detergent; Potency, µM, for inactives: max response, negative = inhibition, actives largely listed as inhibitors; actives 2.3% (n = 200,000); AID 1476, 2009;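 note: plate controls were enzyme without inhibitor for no effect and buffer without enzyme for full effect; nearly all actives have a fitted effect of over 40% in size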
Target sequence (P25779 123-467 limits assumed): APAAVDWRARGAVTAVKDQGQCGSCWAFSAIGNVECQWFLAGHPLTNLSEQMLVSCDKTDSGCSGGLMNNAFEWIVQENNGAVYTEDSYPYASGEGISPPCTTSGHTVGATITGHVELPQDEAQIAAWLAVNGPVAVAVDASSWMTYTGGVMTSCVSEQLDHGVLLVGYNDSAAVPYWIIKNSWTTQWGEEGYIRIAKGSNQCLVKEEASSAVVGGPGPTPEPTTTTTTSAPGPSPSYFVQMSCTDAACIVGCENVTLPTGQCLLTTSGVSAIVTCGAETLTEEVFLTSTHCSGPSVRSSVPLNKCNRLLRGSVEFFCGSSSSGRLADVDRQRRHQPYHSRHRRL
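Purified cruzain at 1.5 nM, pre-incubated 15 min with compound at room temperature in 100 mM sodium acetate pH 5.5, 5 mM DTT, 0.00005% Triton X-100. Reaction started with 2 uM Z-FR-AMC; AMC fluorescence increase over 60 s gives rate.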
Cruzain Triton: qHTS Assay for Promiscuous and Specific Inhibitors of Cruzain (with detergent). Cruzipain (Trypanosoma cruzi), P25779. purified cruzain, Z-FR-AMC fluorescence, 0.01% Triton. Potency, µM, without a hit: max response, negative = inhibition, actives largely listed as inhibitors. actives 0.43% (n = 200,000). AID 1478, 2009;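 note: plate controls were neutral wells for no effect and buffer without enzyme for full effect; nearly all actives have a fitted effect of over 40% in size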
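Detergent-containing run (0.01% Triton X-100) in acetate buffer pH 5.5 with 5 mM DTT: enzyme at 1.5 nM final, 15 min compound preincubation at room temperature, then 2 uM Z-FR-AMC substrate. Activity taken as 60 s fluorescence increase at 360/450 nm.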
* hit, by the source's call; [ ] = another dose, or the depositor's remark. Many of the other results were omitted from the sample, so hits are more common in it than they were. Unless noted, calls come from the whole dose curve; as a rule, active = well fitted curve in the direction sought with a large enough effect; inconclusive = small, poorly fitted or top-dose-only effect, or another doubt; inactive = no such curve, though single readings can be large; an effect the other way counts as inactive or inconclusive. Potency is the fitted concentration of half-maximal effect.

`CN(C)S(=O)(=O)c1ccc(C(=O)Nc2nnc(SCc3ccccc3)s2)cc1` gave NS1 inh 7.6%, Cruzain noTriton 3.16µM* and Cruzain Triton -2.7%.
`O=C(CSc1nc(-c2ccccc2)nc2c1CCCC2)c1ccc(F)cc1` gave Cruzain noTriton 4.0% and Cruzain Triton -3.3%.
`CCCn1c(C)nc2c(NCCN3CCOCC3)nc(C)nc21` gave Cruzain noTriton -4.8% and Cruzain Triton 2.8%.
`CCOc1ccc(-n2c(SCC(=O)Nc3ccc4c(c3)OCO4)nc3ccccc3c2=O)cc1` gave NS1 inh 24.2%, Cruzain noTriton inconclusive and Cruzain Triton 4.1%.
COc1ccc(N(CC(=O)N/N=C/c2ccc(-c3ccc([N+](=O)[O-])cc3)o2)S(=O)(=O)c2ccc(C)cc2)cc1Cl was read as NS1 inh 13.6%, Cruzain noTriton 6.31µM* and Cruzain Triton 3.8%.
For Oc1cccc2ccc(SSc3ccc4cccc(O)c4n3)nc12 the results were NS1 inh -41.0%, Cruzain noTriton -3.5% and Cruzain Triton -0.7%.
`Cc1ccc(S(=O)(=O)Nc2ccccc2C=O)cc1` gave NS1 inh -44.0%, Cruzain noTriton 1.1% and Cruzain Triton -1.7%.
O=C(Nc1ccc(-c2noc(-c3ccccc3F)n2)cc1)c1cccs1 was read as NS1 inh -8.2%, Cruzain noTriton 20µM* and Cruzain Triton 0.5%.
Screening O=C(Cn1c(=O)n(Cc2ccc3c(c2)OCO3)c(=O)c2oc3ccccc3c21)Nc1ccccc1F returned Cruzain noTriton -15.2% and Cruzain Triton 0.0%.
`Cc1ccc(S(=O)(=O)CC#CCOC(=O)c2ccc([N+](=O)[O-])cc2)cc1` gave NS1 inh -141.2%, Cruzain noTriton 12.6µM* and Cruzain Triton 14.1µM*.
For Cc1cccc(C(=O)NC(NC(=S)Nc2ccc(S(N)(=O)=O)cc2)C(Cl)(Cl)Cl)c1 (stereo not drawn) the results were NS1 inh 28.4%, Cruzain noTriton 25.1µM* and Cruzain Triton 12.6µM*.
Screening Cc1cc(C)c(NC(=O)CSC2=Nc3ccccc3C3=NC(CC(=O)NCc4cccs4)C(=O)N23)c(C)c1 (stereo not drawn) returned Cruzain noTriton inconclusive and Cruzain Triton -6.1%.
For CCOCCn1ccc2c(OCC(=O)Nc3cc(C(F)(F)F)ccc3Cl)cccc2c1=O the results were Cruzain noTriton -12.7% and Cruzain Triton 0.9%.
`CNC(=S)N/N=C/c1cn(Cc2c(F)cccc2Cl)c2ccccc12` gave NS1 inh 20.4%, Cruzain noTriton 31.6µM* and Cruzain Triton -6.4%.
Cc1ccc(C2=Nc3ccccc3N(CC(=O)NCc3ccccc3Cl)C(=O)C2)cc1C was read as Cruzain noTriton 25.1µM* and Cruzain Triton -9.8%.
For O=C(Nc1nc(-c2ccc(S(=O)(=O)N3CCCC3)cc2)cs1)c1cccs1 the results were NS1 inh 15.3%[9.22 µM], Cruzain noTriton -26.8% and Cruzain Triton -4.7%.
O=C1C2C3C=CC(C2C(=O)N1CN1CCOCC1)C1C2C(=O)N(CN4CCOCC4)C(=O)C2C31 (stereo not drawn) was read as NS1 inh 7.7%, Cruzain noTriton 2.5% and Cruzain Triton 5.5%.
`CC1=Nc2cc(C(=O)NCc3ccccc3Cl)ccc2Sc2c(C)ccc(C)c21` gave Cruzain noTriton 31.6µM* and Cruzain Triton -4.0%.
For N[C@H](C(=O)O)[C@@H](O)c1cnc[nH]1 the results were NS1 inh -1.0%, Cruzain noTriton 6.2% and Cruzain Triton 0.9%.
`Cc1ccc(/C([O-])=C(/C(=S)NCCN2CCOCC2)[n+]2ccccc2)cc1[N+](=O)[O-]` gave NS1 inh 8.8%.
N#C/C(=C(/O)COC(=O)c1ccc(Cl)c(S(=O)(=O)N2CCOCC2)c1)c1nc2ccccc2[nH]1 was read as NS1 inh inconclusive, Cruzain noTriton -27.4% and Cruzain Triton -2.0%.
For COc1ccc(CCn2c(SCC(=O)Nc3cc(C)on3)nc3ccccc3c2=O)cc1OC the results were NS1 inh -0.4%, Cruzain noTriton 7.1% and Cruzain Triton 5.1%.
`O=C(c1ccc([N+](=O)[O-])cc1)N(Cc1ccco1)c1ccccn1` gave Cruzain noTriton -4.3% and Cruzain Triton -3.1%.
Screening CCn1c(SCC(=O)NCc2ccco2)nc2ccccc2c1=O returned NS1 inh 0.1%.
Screening CCC1=Nc2cc(C(=O)NCc3ccccc3Cl)ccc2Sc2ccc(C)cc21 returned Cruzain noTriton inconclusive and Cruzain Triton -2.9%.
O=C(c1cccn1-c1nnc(N2CCCC2)s1)N1CCN(c2ccc(F)cc2)CC1 was read as Cruzain noTriton -3.3% and Cruzain Triton 0.8%.
O=C(CCS(=O)(=O)c1cc2c3c(c1)CCN3C(=O)CC2)NCc1ccc(F)cc1 was read as Cruzain noTriton -2.7% and Cruzain Triton 0.1%.
Cc1cccc(OCCCC(=O)Nc2ccc(N3CCCCC3)cc2)c1C was read as NS1 inh 13.4%, Cruzain noTriton 20µM* and Cruzain Triton 5.3%.
`N#Cc1cccc(NC(=O)c2nc(-c3ccccc3)n(-c3ccccc3)n2)c1` gave NS1 inh 19.1%, Cruzain noTriton -9.0% and Cruzain Triton 1.3%.
For c1nc[nH]n1 the results were Cruzain noTriton -2.2% and Cruzain Triton 5.1%.
Screening O=C1NCC(=O)N2C(c3ccccc3)c3[nH]c4ccccc4c3C[C@@H]12 (stereo partly drawn) returned NS1 inh 2.3%.
For CC(C)c1ccc(NC(=O)C2CCCN(S(=O)(=O)c3cccc4cccnc34)C2)cc1 (stereo not drawn) the results were Cruzain noTriton 18.4% and Cruzain Triton -8.5%.
`O=C(NC1CCS(=O)(=O)C1)c1ccc(-c2ccc(Br)cc2)o1` (stereo not drawn) gave NS1 inh -10.0%, Cruzain noTriton 11.8% and Cruzain Triton -4.4%.
`COc1ccc2c(c1)c(=O)c(S(=O)(=O)c1ccccc1)cn2CC(=O)Nc1ccc(C)c(Cl)c1` gave Cruzain noTriton 20µM* and Cruzain Triton -4.7%.
Screening Cc1nn(-c2ccccc2)c2[nH]c(=O)c(CNc3ccc4c(c3)OCCO4)cc12 returned NS1 inh -5.9%, Cruzain noTriton -8.4% and Cruzain Triton -6.6%.
Screening N#CC1=C(N)n2c(s/c(=C\c3cccs3)c2=O)=C(C#N)C1c1cccs1 (stereo not drawn) returned NS1 inh 24.6%, Cruzain noTriton 25.1µM* and Cruzain Triton -24.5%.
For O=C(N/N=C/c1ccc2ccccc2c1)c1ccc(COc2ccc3c(c2)CCC3)o1 the results were NS1 inh 2.5%, Cruzain noTriton 20µM* and Cruzain Triton -11.2%.
`Cc1onc(-c2ccccc2)c1C(=O)NC(=S)Nc1sc2c(c1C#N)CCC(C)C2` (stereo not drawn) gave NS1 inh inconclusive, Cruzain noTriton 7.94µM* and Cruzain Triton -6.4%.
For O=C(NCCC1=CCCCC1)c1ccc2c(c1)N(Cc1ccc(F)cc1)C(=O)c1ccccc1S2(=O)=O the results were Cruzain noTriton inconclusive and Cruzain Triton -0.6%.
`CC1CCCCN1Cc1c(O)ccc2c(=O)c(-c3ccc(Cl)cc3)c(C(F)(F)F)oc12` (stereo not drawn) gave Cruzain noTriton -7.4% and Cruzain Triton inconclusive.

Assay outcomes deposited in PubChem BioAssay by National Center for Advancing Translational Sciences (NCATS).
